Assay results from PubChem BioAssay.
Active and inactive are the calls of the source.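 How the source made its calls: active means inhibition at or above 50% at 10 µM; inactive means inhibition below 50%.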

Test: blockers of RIG-like receptor reporter activation – cell-based, Sendai virus stimulus, luciferase, 10K MLSCN set, TLR/RLR signaling modifier project, primary screen (AID 602276);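 further: firefly luciferase from ISG56 promoter only with Renilla not read in this screen; 0% = Sendai virus plus DMSO and 100% = medium plus DMSO without virus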
Conditions: HEK293 RL24 IRF3 luciferase reporter, at 10 µM, hits give high values

| SMILES | inhibition |
| --- | --- |
| COc1ccc(OC)c(NC(=O)CSc2nnc(-c3ccco3)n2-c2ccccc2)c1 | 12.9% (inactive) |
| C#CCSc1nc(-c2cccs2)ccc1C#N | -10.7% (inactive) |
| O=C1c2oc3ccccc3c(=O)c2C(c2cccnc2)N1Cc1ccco1 (stereo unspecified) | -0.371% (inactive) |
| Cc1ccc(C(=O)Nc2c(C(=O)N3CCOCC3)cnn2-c2ccccc2)cc1 | 14% (inactive) |
| C#CCOC(=O)C1C2C=CC(C2)C1C(=O)O (stereo unspecified) | 4.82% (inactive) |
| O=C(NC1CCCCCCC1)C1CCN(c2nc3ccccc3o2)CC1 | 6.61% (inactive) |
| COC(=O)c1[nH]c2ccc(C)cc2c1NC(=O)CN1CCC(C)CC1 | 4.88% (inactive) |
| Cc1cc(C)nc(SCc2nnc(SCC(=O)Nc3ncc(C)s3)n2Cc2ccco2)n1 | 8.75% (inactive) |
| O=C(c1ccc(S(=O)(=O)N2CCC(c3nc4ccccc4s3)CC2)cc1)N1CCOCC1 | -8.58% (inactive) |
| CCCCCc1nnc(NC(=O)Cc2cccs2)s1 | 11.9% (inactive) |
| COc1ccc(N=C2C(=O)Nc3ccccc32)cc1 | 13% (inactive) |
| O=C(O)CCc1ccc(-c2ccc(F)cc2)n1CCC(=O)O | 15.3% (inactive) |
| COC(=O)c1ccccc1NC(=O)c1cnc2sccn2c1=O | 5.91% (inactive) |
| COc1ccc(Cl)c(NC(=O)NCCN2CCN(c3ccccc3)CC2)c1 | 15.2% (inactive) |
| COc1cccc(NC(=O)N(CCCN2CCOCC2)C(C)c2cc3cccc(OC)c3o2)c1 (stereo unspecified) | 16.5% (inactive) |
| CC(C)(C)NC(=O)CN(Cc1cccs1)C(=O)c1csnn1 | 11.9% (inactive) |
